Hits are enriched below; roughly 11% of the tested compounds scored in any of these assays.
AMA1 RON2 block: qHTS for Inhibitors of AMA1-RON; Towards Development of Antimalarial Drug Lead: Primary Screen | AlphaScreen AMA1-biotinylated RON2 peptide binding | 360,000 compounds, 0.2% hits | Potency, µM (doses to about 58.2 µM), usual class: inhibitors; further: nearly all actives have a fitted effect of over 45% in size
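AMA1 (3D7) with his tag at 25 nM final met compounds first, then biotinylated RON2 peptide at 25 nM; detection used donor plus acceptor beads, 10 µg/mL apiece, read by AlphaScreen after 30 min at room temperature.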
HCV inhibitor: qHTS Assay for Inhibitors of Hepatitis C Virus (HCV); Huh7.5.1 HCVcc-Cre infection, luciferase reporter, 44 h; Potency, µM (top dose mostly 41.8 µM), most hits filed as inhibitors; 340,000 compounds, 3.4% hits
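1,000 cells/well; 4 h culture; + compound; + HCVcc-Cre (~0.5 moi); 44 h; luciferase substrate, RT 15 min; read 15 sec.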
Pf growth 96h: Primary qHTS for delayed death inhibitors of the malarial parasite plastid, 96 hour incubation. P. falciparum luciferase reporter growth, 96 h. Potency, µM (series often up to 28.7 µM), actives largely listed as inhibitors. 320,000 compounds, 6.9% hits. AID 504834, 2011
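Readout is luminescence from an integrated firefly luciferase in P. falciparum. Red cells, 2% hematocrit and 0.05% parasitemia final, were cultured with compound through two parasite generations (96 hours) at 37 C, 5% CO2.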
Pf growth 48h: Primary qHTS for delayed death inhibitors of the malarial parasite plastid, 48 hour incubation. P. falciparum luciferase growth in erythrocytes, 48 h. Potency, µM (titrated, usually from 28.7 µM), usual class: inhibitors. 310,000 compounds, 5.9% hits
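Cell-based growth assay: transgenic P. falciparum expressing firefly luciferase, cultured in red cells within RPMI 1640 containing 0.5% w/v Albumax, 24 mM bicarbonate and gentamycin. A drop in luciferase activity indicates inhibition.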
Numbers stand for hits; [ ] = remark or other dose. The call rests on the fitted dose curve; in most records, active means well fitted curve in the direction sought with a large enough effect; inconclusive means small, poorly fitted or top-dose-only effect, or another doubt; inactive means no such curve, though single readings can be large; an effect the other way counts as inactive or inconclusive.

COc1ccccc1/C=C/C(=O)Nc1ccc2c(c1)OCCO2 was read as AMA1 RON2 block inactive, HCV inhibitor inactive, Pf growth 96h 13.1µM and Pf growth 48h inactive.
`O=C(O/N=C\c1ccc(N2CCCCC2)c([N+](=O)[O-])c1)c1cccc(Cl)c1` gave AMA1 RON2 block inactive, HCV inhibitor inactive, Pf growth 96h inactive and Pf growth 48h inactive.
Screening COc1ccc(NS(=O)(=O)c2ccc(C(=O)N3CCCCCC3)cc2)cc1 returned AMA1 RON2 block inactive and HCV inhibitor 14.1µM.
Screening O=C1CSC(c2cccnc2)N1Cc1ccc(Cl)cc1Cl (centres undefined) returned AMA1 RON2 block inactive, HCV inhibitor inactive, Pf growth 96h 9.3µM and Pf growth 48h inconclusive.
Screening O=C(/C=C/c1cccs1)NC(=S)NNC(=O)c1ccccc1O returned AMA1 RON2 block inactive, HCV inhibitor 22.4µM, Pf growth 96h inactive and Pf growth 48h inconclusive.
Screening Cc1oc2c(CN3CCOCC3)c(O)ccc2c(=O)c1-c1ccc(Cl)cc1 returned AMA1 RON2 block inactive, HCV inhibitor inactive, Pf growth 96h 9.28µM and Pf growth 48h inconclusive.
`N#Cc1ccccc1NC(=S)NC(=O)c1cccnc1` gave AMA1 RON2 block inactive, HCV inhibitor inactive, Pf growth 96h inconclusive and Pf growth 48h inactive.
Screening COc1cc(C)ccc1S(=O)(=O)NC(=O)C1(C)CCN1C(=O)Cc1ccccc1Cl (centres undefined) returned AMA1 RON2 block inactive.
`CC1CC(C)CN(C(=O)c2ccc3c(=O)n(Cc4ccc5c(c4)OCO5)c(=S)[nH]c3c2)C1` (centres undefined) gave AMA1 RON2 block inactive, HCV inhibitor inactive, Pf growth 96h 7.38µM and Pf growth 48h inactive.
Screening Cn1ncc(Cl)c1C(=O)N1CCN(S(=O)(=O)c2ccc(Cl)s2)CC1 returned AMA1 RON2 block inactive, HCV inhibitor inactive, Pf growth 96h inactive and Pf growth 48h inactive.
Screening O=C(c1ccc(NS(=O)(=O)c2cccc(C(F)(F)F)c2)cc1)N1CCCC1 returned AMA1 RON2 block inactive, HCV inhibitor inactive, Pf growth 96h 10.4µM and Pf growth 48h inactive.
Screening COc1ccc(/C=C2\SC(=O)N(CCCC(=O)Nc3ccc(C(=O)O)cc3)C2=O)cc1OC returned AMA1 RON2 block inactive, HCV inhibitor inactive, Pf growth 96h inactive and Pf growth 48h inactive.
Screening CCCCCc1ccc(OCCCC[n+]2ccccc2)c(CCCCC)c1 returned AMA1 RON2 block inactive, HCV inhibitor inactive, Pf growth 96h inactive and Pf growth 48h 0.93µM.
For COc1ccc(-c2nc3ccc(Br)cn3c2Cc2ccccc2)cc1OC the results were AMA1 RON2 block inactive.
`O=c1[nH]c(C2CCN(S(=O)(=O)c3cccc([N+](=O)[O-])c3)CC2)nc2c1nnn2Cc1ccccc1` gave AMA1 RON2 block inactive, HCV inhibitor inactive, Pf growth 96h inactive and Pf growth 48h 8.3µM.
CCN(CC)S(=O)(=O)c1ccc2c(c1)nc(CCC(=O)Nc1ccccc1Cc1ccccc1)n2CC was read as AMA1 RON2 block inactive, HCV inhibitor 10µM and Pf growth 48h 11.7µM.
For CC(NCC1(N2CCOCC2)CCCCC1)C(=O)N1CCc2ccccc21 (centres undefined) the results were AMA1 RON2 block inactive, HCV inhibitor inactive and Pf growth 48h inconclusive.
O=c1c2ccccc2nc(/C=C/c2ccc3c(c2)OCO3)n1CCCO was read as AMA1 RON2 block inactive, HCV inhibitor inactive, Pf growth 96h inactive and Pf growth 48h inactive.
N#Cc1cccc(NC(=O)CSc2nnc(C3CC3)n2C2CC2)c1 was read as AMA1 RON2 block inactive, HCV inhibitor inactive, Pf growth 96h inactive and Pf growth 48h inactive.
`CCOC(=O)Cn1nnnc1CN(Cc1ccccc1)Cc1cc2cc(CC)ccc2[nH]c1=O` gave AMA1 RON2 block inactive, HCV inhibitor inactive, Pf growth 96h 12µM and Pf growth 48h inactive.
Cc1cccc(-n2ncc3c(NCc4ccccc4)ncnc32)c1 was read as AMA1 RON2 block inactive, HCV inhibitor inconclusive, Pf growth 96h inactive and Pf growth 48h inactive.
Screening C#CCSc1nc(-c2cccs2)ccc1C#N returned AMA1 RON2 block inactive, HCV inhibitor 4.5µM, Pf growth 96h inactive and Pf growth 48h inactive.
